Experimental data published in PubChem BioAssay AID686978 (National Center for Advancing Translational Sciences (NCATS), 2013).
The whole screen tested about 420,000 compounds, of which about 64,000 (15%) were called active. Another 27% or so got no clear call; they are omitted. Not all results are given here. A number with no mark means an inactive call. Calls follow the shape of the dose curve; as a rule, active = well fitted inhibition curve with a large enough effect; inconclusive = small, poorly fitted or top-dose-only effect; inactive = flat fitted curve, though single readings scatter.

assay: qHTS for Inhibitors of human tyrosyl-DNA phosphodiesterase 1 (TDP1): qHTS in cells in absence of CPT; conditions: DT40 Tdp1-/- hTDP1 cells, no CPT, ATP luminescence, 48 h; activity change, negative = growth inhibition: at 46.2 µM (top of the series); also: nearly all actives have a fitted effect of over 55% in size
Outline: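 Camptothecin absent (DMSO only). Human TDP1-complemented DT40 knockout cells, 400 cells/well, 37 °C for minimum 48 hr; ATP measured via CellTiter-Glo, 30 min dark incubation, luminescence.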
% is scaled to controls: 0 for no effect and ±100 for the full control effect; potency is read from the fitted curve at half-maximal effect.

Q: Which “activity change, negative = growth inhibition” value does the source give for `C[C@H](CO)N1C[C@H](C)[C@H](CN(C)C(=O)Nc2ccc3c(c2)OCO3)Oc2ncc(Br)cc2C1=O` here?
A: -3.88%

Q: With `O=C1CN(C(=O)c2ccccc2F)C(c2ccc(F)cc2)c2cc(F)ccc2N1` (stereo not drawn) as the compound, how does the “activity change, negative = growth inhibition” value read?
A: -11.5%

Q: With `CCc1nc(Nc2ccc3nccnc3c2)c2oc3ccccc3c2n1` as the compound, how does the Potency read?
A: 2.31 µM (active)

Q: With `COc1ccccc1NC(=O)c1oc2ccccc2c1NC(=O)COc1ccccc1OC` as the compound, how does the “activity change, negative = growth inhibition” value read?
A: -16.2%

Q: With `Cc1nnc(SCc2cc(=O)[nH]c(N3CCN(Cc4ccccc4)CC3)n2)s1` as the compound, how does the “activity change, negative = growth inhibition” value read?
A: -2.6%

Q: With `COc1ccc(-c2nnc(SC(=O)N3c4ccccc4Sc4ccccc43)o2)cc1` as the compound, how does the Potency read?
A: 7.94 µM (active)

Q: With `OC(c1nc2ccc(F)cc2[nH]1)C(O)c1nc2ccc(F)cc2[nH]1` (stereo not drawn) as the compound, how does the “activity change, negative = growth inhibition” value read?
A: -27.1%

Q: With `Cc1c(C(=O)NCc2ccccc2Br)oc2ccc3c(c12)C(=O)CC(C)(C)O3` as the compound, how does the Potency read?
A: 16.4 µM (active)

Q: With `CCOc1ccc(NC(=O)CN(C)C(=O)CCSc2ccc(F)cc2)cc1OCC` as the compound, how does the “activity change, negative = growth inhibition” value read?
A: -17.2%

Q: With `O=C(O)C1C2CC2CN1C(=O)c1ccc(Cl)cc1Cl` (stereo not drawn) as the compound, how does the “activity change, negative = growth inhibition” value read?
A: -14.9%

Q: With `COc1cccc(/C=N/Nc2ncc(C(F)(F)F)cc2Cl)c1O` as the compound, how does the Potency read?
A: 4.11 µM (active)

Q: With `COc1ccc(NC(=O)c2sc(N)nc2-c2ccccc2)cc1` as the compound, how does the “activity change, negative = growth inhibition” value read?
A: 19.9%

Q: Which Potency does the source give for `COc1cc(OC)cc(C(=O)Nc2ccc3nc(Nc4cccc(C(F)(F)F)c4)cc(C)c3c2)c1` here?
A: 5.8 µM (active)

Q: With `C=CCn1c(=NC(=O)c2ccc(S(=O)(=O)N3CCCC3)cc2)sc2cc(NC(C)=O)ccc21` as the compound, how does the “activity change, negative = growth inhibition” value read?
A: -26.4%

Q: For `CCn1c(COc2ccccc2)nnc1SCC(=O)NCc1ccco1`, which “activity change, negative = growth inhibition” value is on record?
A: -37.1%

Q: With `CCSc1nc(C)nc2c1oc1ccccc12` as the compound, how does the “activity change, negative = growth inhibition” value read?
A: -20.5%

Q: With `Cc1ccc(-n2nc3c(c2NC(=O)CCC2CCCCC2)CS(=O)C3)cc1` (stereo not drawn) as the compound, how does the “activity change, negative = growth inhibition” value read?
A: -21.2%

Q: With `COCCCNC(=O)/C=C/c1ccc(OCc2c(F)cccc2Cl)cc1` as the compound, how does the “activity change, negative = growth inhibition” value read?
A: 2.03%

Q: With `CCc1nc(Nc2ccc(NC(C)=O)cc2)c2oc3ccccc3c2n1` as the compound, how does the “activity change, negative = growth inhibition” value read?
A: -17.5%

Q: For `C/C(=C/C(=O)N1CCN(C)CC1)C(=O)O`, which “activity change, negative = growth inhibition” value is on record?
A: -3.36%

Q: Which Potency does the source give for `CCc1cccc(C)c1Nc1c(-c2ccc(N(C)C)cc2)nc2ncccn12` here?
A: 10.3 µM (active)

Q: With `COc1cc(-c2cccnc2)cc2c1OCCN(C(=O)Cc1csc(C)n1)C2` as the compound, how does the “activity change, negative = growth inhibition” value read?
A: -6.19%

Q: With `COc1cc(C#Cc2ccc3cc(CCCO)oc(=O)c3c2)cc(OC)c1` as the compound, how does the Potency read?
A: 1.03 µM (active)

Q: Which “activity change, negative = growth inhibition” value does the source give for `Cc1cc(-c2ccnc(-n3ncc(C(=O)NCCc4ccncc4)c3C)n2)c(C)s1` here?
A: -20.8%

Q: With `CN(C)c1nc(-c2cccnc2)nc(-c2ccc(Cl)cc2)c1C#N` as the compound, how does the “activity change, negative = growth inhibition” value read?
A: -26.8%

Q: With `Cc1ccc(NC(=S)NC(=O)c2ccc(-c3ccccc3)cc2)cc1` as the compound, how does the Potency read?
A: 4.61 µM (active)

Q: With `COC(=O)C(C(=O)Nc1cccc(Cl)c1C)C1CCCC1` (stereo not drawn) as the compound, how does the “activity change, negative = growth inhibition” value read?
A: -25.4%

Q: For `CCOC(=O)CSc1nnc(CNC(=O)c2cccs2)n1-c1cc(OC)ccc1OC`, which “activity change, negative = growth inhibition” value is on record?
A: 0.211%

Q: With `CC1C(=O)NC(=O)C1c1ccccc1` (stereo not drawn) as the compound, how does the “activity change, negative = growth inhibition” value read?
A: 22.4%

Q: With `CCOc1ccc(CCNC(=O)COC(=O)c2ccc(C)c(S(=O)(=O)N3CCOCC3)c2)cc1OCC` as the compound, how does the “activity change, negative = growth inhibition” value read?
A: -3.81%

Q: For `COc1ccc(-c2[nH]ncc2CN(C)Cc2cc(C)[nH]n2)c(F)c1`, which “activity change, negative = growth inhibition” value is on record?
A: -26.4%

Q: For `O=C(NCCSc1ccccc1)c1ccco1`, which “activity change, negative = growth inhibition” value is on record?
A: -15%

Q: With `COC(=O)c1ccc(COC(=O)C2CCN(S(=O)(=O)c3c(Cl)cccc3Cl)CC2)o1` as the compound, how does the “activity change, negative = growth inhibition” value read?
A: -2.71%

Q: With `C[C@@H]1CCCCO[C@H](CN(C)Cc2ccccc2)[C@@H](C)CN([C@H](C)CO)C(=O)c2cc(NS(=O)(=O)c3ccc(Cl)cc3)ccc2O1` as the compound, how does the Potency read?
A: 16.4 µM (active)

Q: For `C#CCCCc1nc2ccccc2c(=O)n1N`, which “activity change, negative = growth inhibition” value is on record?
A: -22.3%

Q: For `CN(CCc1ccccc1)c1ccc([N+](=O)[O-])cn1`, which “activity change, negative = growth inhibition” value is on record?
A: 5.85%

Q: With `C=CCn1c(=O)c(C(=O)Nc2ncccc2O)c(O)c2ccccc21` as the compound, how does the “activity change, negative = growth inhibition” value read?
A: -18.9%

Q: With `CC(C(=O)N1CCN(c2ccccc2F)CC1)c1ccc([N+](=O)[O-])cc1` (stereo not drawn) as the compound, how does the “activity change, negative = growth inhibition” value read?
A: -28.8%

Q: For `Cc1c(Cl)cccc1NC(=O)CSc1ccc(-c2cccnc2)nn1`, which “activity change, negative = growth inhibition” value is on record?
A: -20.6%

Q: With `O=C(O)/C=C/c1cn(Cc2ccccc2)nc1-c1cccs1` as the compound, how does the “activity change, negative = growth inhibition” value read?
A: 6.28%

Q: Which Potency does the source give for `O=C(O)c1ccc(NC(=O)c2cn(-c3ccccc3)nc2-c2ccc(Cl)cc2)cc1` here?
A: 16.4 µM (active)

Q: For `Cc1ccnc(N)c1`, which “activity change, negative = growth inhibition” value is on record?
A: -12.1%

Q: Which “activity change, negative = growth inhibition” value does the source give for `O=[N+]([O-])c1ccc2[nH]c3c(c2c1)CCCC3O` (stereo not drawn) here?
A: -21.5%

Q: For `O=C(Nc1nc2ccc([N+](=O)[O-])cc2s1)c1ccncc1`, which “activity change, negative = growth inhibition” value is on record?
A: -13.7%

Q: With `COc1cc(OC)c(NC(=O)c2nc(-c3ccncc3)no2)cc1Cl` as the compound, how does the “activity change, negative = growth inhibition” value read?
A: -5.54%

Q: With `O=C(CSC(=S)N1CCCCC1)c1c(F)cccc1F` as the compound, how does the Potency read?
A: 8.2 µM (active)

Q: With `CCC(C)N(C(=O)CSc1ncnc2c1cnn2-c1ccccc1)C1CCS(=O)(=O)C1` (stereo not drawn) as the compound, how does the “activity change, negative = growth inhibition” value read?
A: -14.9%

Q: Which “activity change, negative = growth inhibition” value does the source give for `CC(=O)NCC(=O)NC1CCCc2c1cnn2-c1ccccc1F` (stereo not drawn) here?
A: -0.918%

Q: For `COc1ccccc1NC(=O)c1cc(Cl)nc2ccccc12`, which “activity change, negative = growth inhibition” value is on record?
A: 4.16%

Q: With `O=C(Nc1nnc(CCN2CCCCC2)s1)c1cccc(Cl)c1` as the compound, how does the “activity change, negative = growth inhibition” value read?
A: -6.55%

Q: For `COC(=O)c1ccc(NC(=O)CCc2c(C)nc3c(c(C)nn3-c3ccc(C)cc3)c2C)cc1`, which Potency is on record?
A: 6.51 µM (active)

Q: Which “activity change, negative = growth inhibition” value does the source give for `COc1ccc(CNC(=O)C2CCN(S(C)(=O)=O)CC2)cc1` here?
A: 0.741%

Q: With `CCn1nnc(NC(=O)c2c(OC)cccc2OC)n1` as the compound, how does the “activity change, negative = growth inhibition” value read?
A: -3.98%
